# Measured values as given in PubChem BioAssay AID1053206 (Broad Institute, 2014).
# Active and inactive are the calls of the source.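 Rule for the calls: active = compounds lowering delta-delta-Ct, meaning more Pax4 mRNA, with half-max potency at most twice the top tested dose; inconclusive = flat fit dropping 30 to 70 percent, or unreliable fit; inactive = the rest.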
# Assay: activators of Pax4 gene expression, dose response, mouse alpha TC1 cells, RT-qPCR, cherry-picks (AID 1053206)
# Details: Pax4 mRNA qPCR, 6 days, hits give low values; at 19.5 µM unless noted
row,Compound,max activity (delta-delta-Ct)
1,O=S(=O)(c1ccc(F)cc1)N1C[C@@H]2N[C@H](C1)C2c1ccc(/C=C/c2ccccc2)cc1 (some centres not stated),-0.01% [at 10 µM] (inactive)
2,COc1ccc(S(=O)(=O)Nc2ccc3c(c2)CC(=O)N([C@H](C)CO)C[C@H](C)[C@H](CN(C)Cc2ccc(C(=O)Nc4ccccc4N)cc2)O3)cc1,-0.17% (inactive)
3,COc1ccc2c3c(n(C)c2c1)[C@@H](CO)N(CC1CC1)CC31CN(C(=O)c2ccc3c(c2)OCO3)C1,-0.004% [at 0.038 µM] (inactive)
4,C[C@H](CO)N1C[C@H](C)[C@@H](CN(C)Cc2ccccc2)Oc2c(NC(=O)Cc3cn(C)c4ccccc34)cccc2C1=O,-0.003% [at 10 µM] (inactive)
5,COc1cc(CN2C[C@@H]3N[C@H](C2)C3c2ccc(-c3ccc(C#N)cc3)cc2)cc(OC)c1 (some centres not stated),-0.065% (inactive)
6,Cc1ccccc1S(=O)(=O)N1C[C@@H]2N[C@H](C1)C2c1ccc(-c2cccc(C#N)c2)cc1 (some centres not stated),-0.001% [at 2.6 µM] (inactive)
7,CNC[C@@H]1Oc2cc(C#Cc3ccccc3OC)ccc2S(=O)(=O)N([C@H](C)CO)C[C@H]1C,-0.002% [at 0.6 µM] (inactive)
